# In publication PMC8384837, “Expanding the binding specificity for RNA recognition by a PUF domain”:
# Biological target: PUM1 PUF domain R5-GFL (Homo sapiens, UniProt Q14671 828-1176, C1007G;R1008F;Q1011L)
# Assay: yeast three-hybrid, YBZ-1, SC-Leu-His + 0.5 mM 3-AT, 4 days
# Details: tags: N-Gal4 AD-HA kept; label: inside an RPR1-promoter hybrid RNA with tandem MS2 sites; ssRNA
# Outline: (§1)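 Each repeat of the Pumilio-1 PUF domain was randomized at its three base-contacting residues, and these libraries were co-expressed from a centromeric plasmid with matching RNA elements in strain YBZ-1. After four days on SC-Leu (input) or SC-Leu-His + 0.5 mM 3-AT (selection), the repeat regions were PCR-amplified and Illumina-sequenced. The interaction score compares variant frequency between input and selection as a log change, computed in log2 with a pseudocount of 1 for absent variants.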
row,Sequence,binding signal
1,GGCUAGAACUAGUGGAUCCCCCGGCGCCCGGCGGCUCGAGCCCGGGUAAGUGUUAAUAGUCUGCAUGCCGCCGGGCGCCAUGCCUGCAGGUCGACUCUAGAAAACAUG,5.05 log2 enrichment (interaction score)
2,GGCUAGAACUAGUGGAUCCCCCGGCGCCCGGCGGCUCGAGCCCGGGUAAGUGUAAAUAGUCUGCAUGCCGCCGGGCGCCAUGCCUGCAGGUCGACUCUAGAAAACAUG,3.65 log2 enrichment (interaction score)
3,GGCUAGAACUAGUGGAUCCCCCGGCGCCCGGCGGCUCGAGCCCGGGUAAGUGUGAAUAGUCUGCAUGCCGCCGGGCGCCAUGCCUGCAGGUCGACUCUAGAAAACAUG,1.77 log2 enrichment (interaction score)

# Biological target: PUM1 PUF domain R3-ARR (Homo sapiens, UniProt Q14671 828-1176, C935A;Q939R)
# Assay: as above
# Details: tags: N-Gal4 AD-HA kept; label: inside an RPR1-promoter hybrid RNA with tandem MS2 sites; ssRNA
# Outline: as §1
row,Sequence,binding signal
1,GGCUAGAACUAGUGGAUCCCCCGGCGCCCGGCGGCUCGAGCCCGGGUAAGUGUAAAUAGUCUGCAUGCCGCCGGGCGCCAUGCCUGCAGGUCGACUCUAGAAAACAUG,2.49 log2 enrichment (interaction score)
2,GGCUAGAACUAGUGGAUCCCCCGGCGCCCGGCGGCUCGAGCCCGGGUAAGUGUAAUUAGUCUGCAUGCCGCCGGGCGCCAUGCCUGCAGGUCGACUCUAGAAAACAUG,3.37 log2 enrichment (interaction score)
3,GGCUAGAACUAGUGGAUCCCCCGGCGCCCGGCGGCUCGAGCCCGGGUAAGUGUAAGUAGUCUGCAUGCCGCCGGGCGCCAUGCCUGCAGGUCGACUCUAGAAAACAUG,1.41 log2 enrichment (interaction score)
